Source: PubChem BioAssay (NCATS)
Records with an inconclusive call do not appear. A number with no mark means an inactive call. Calls of active or inactive are those of the source. Calls come from the whole dose curve; as a rule, active = well fitted inhibition curve with a large enough effect; inconclusive = small, poorly fitted or top-dose-only effect; inactive = flat fitted curve, though single readings scatter.

Target: Luciferin 4-monooxygenase (Photinus pyralis) (UniProt P08659)
Test: Biochemical firefly luciferase enzyme assay for NPC (AID 624030); note: nearly all actives have a fitted effect of over 70% in size;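 for activity change, negative = inhibition: 0% = DMSO and -100% = full luciferase inhibition by PTC124 control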
Conditions: purified P. pyralis luciferase, luminescence, 5 min; series mostly up to 58.6 µM; activity change, negative = inhibition: at the top concentration
Text: Charcot-Marie-Tooth-Association [CMTA] National Center for Advancing Translational Sciences [NCATS] Charcot-Marie-Tooth (CMT) disease was first characterized by Jean-Martin Charcot and Pierre Marie in France and, independently, by Howard Henry Tooth in England in 1886. CMT is one of the most common inherited neurological diseases, affecting approximately 1 in 2,500 Americans. […] The most prevalent type of CMT is known as CMT1A and caused by a duplication of the PMP22 gene which leads to over-expression of this protein. PMP22 is a glycosylated intrinsic membrane protein accounting for 2-5% of the myelin protein content, and its over-expression results in demyelination and subsequently axonal loss. A pair of cellular transcription-based assays was developed in the S16 rat Schwann cell lines (Hai, M., et al., 2002) stably transfected with orthogonal reporters - firefly luciferase (Fluc) and beta-lactamase (beta-Lac) - whose expression is driven by an intronic regulatory element of the PMP22 gene (Jones, E.A., et al., 2011) to recapitulate endogenous expression of PMP22. A comprehensive library of approved drugs, the NCGC Pharmaceutical Collection (Huang, R., et al., 2011), was screened in the cross-validating platform of the orthogonal reporter assays to identify drug modulators inhibitory towards PMP22 expression. A set of counter-screens was devised to address non-specific activity of the library. An ATP-dependent CellTiter-Glo assay (developed by Promega Corp) was utilized to control cell viability. In addition, biochemical Fluc enzyme assay was performed to assess direct inhibition of the Fluc enzymatic activity. References Hai, M., Muja, N., DeVries, G.H., Quarles, R.H. and Patel, P.I. Comparative analysis of Schwann cell lines as model systems for myelin gene transcription studies. J Neurosci Res, 2002. 69(4): pp 497-508 Huang, R., Southall, N., Wang, Y., Yasgar A., Shinn P., Jadhav, A. , Nguyen, D.-T. and Austin, C.P., The NCGC pharmaceutical collection: a comprehensive resource of clinically approved drugs enabling repurposing and chemical genomics. Sci Transl Med, 2011. 3(80): p. 80ps16.
Compounds were transferred to the plates in 23nl, and one microliter/well luciferase enzyme-buffer solution (10 nM P. pyralis luciferase and 50 mM Tris Acetate final concentrations) was dispensed yielding a final reaction volume of […]. Luciferase luminescence was measured by a ViewLux plate reader within 5 minutes of enzyme-buffer addition. The % activity was determined by normalizing to the average readings of PTC124 (a positive control) relative to DMSO (0% Activity). The concentration-effect curves were then classified based on curve quality (r2), response magnitude and degree of measured activity.
Potency is the fitted concentration of half-maximal effect.

Luciferin 4-monooxygenase (Photinus pyralis), sequence (P08659 whole entry, looked up): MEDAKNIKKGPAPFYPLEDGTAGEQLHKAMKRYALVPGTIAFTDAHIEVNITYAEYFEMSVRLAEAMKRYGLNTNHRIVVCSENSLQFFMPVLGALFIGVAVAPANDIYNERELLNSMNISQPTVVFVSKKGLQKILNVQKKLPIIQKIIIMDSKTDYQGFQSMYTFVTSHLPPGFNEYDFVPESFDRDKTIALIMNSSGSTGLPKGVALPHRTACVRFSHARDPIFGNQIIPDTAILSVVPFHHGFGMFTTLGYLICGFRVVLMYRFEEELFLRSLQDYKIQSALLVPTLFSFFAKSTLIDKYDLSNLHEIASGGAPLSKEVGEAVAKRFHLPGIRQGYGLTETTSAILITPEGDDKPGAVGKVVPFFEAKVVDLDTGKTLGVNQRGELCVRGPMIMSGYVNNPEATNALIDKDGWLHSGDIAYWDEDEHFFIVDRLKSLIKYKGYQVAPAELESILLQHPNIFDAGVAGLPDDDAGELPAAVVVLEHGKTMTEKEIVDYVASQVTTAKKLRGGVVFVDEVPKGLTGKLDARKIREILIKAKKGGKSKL

| Compound | activity change, negative = inhibition | Potency |
| --- | --- | --- |
| COc1cc(C(=S)N2CCOCC2)ccc1O | 1.35% |  |
| CNCCc1ccccn1 | 1.09% [at 24.9 µM] |  |
| CN1CCN(CCC(=O)N2c3ccccc3Sc3ccc(C(F)(F)F)cc32)CC1 | 7.4% |  |
| CCOC(=O)[C@H](CCc1ccccc1)N[C@@H](C)C(=O)N1[C@H](C(=O)O)C[C@H]2CCCC[C@@H]21 |  | inactive |
| N#CCC(=O)NN | 0.545% |  |
| FC1(F)C(F)(F)C(F)(F)C2(F)C(F)(F)C(F)(F)C(F)(F)C(F)(F)C2(F)C1(F)F (stereo not given) | -1.69% |  |
| CCCCCN=C(N)N/N=C/c1c[nH]c2ccc(OC)cc12 | 11.3% |  |
| CCCN(CCc1cccs1)[C@H]1CCc2c(O)cccc2C1 | 6.78% |  |
| CC(=O)Nc1ccc(OCC(O)CNC(C)C)cc1 (stereo not given) | 2.96% |  |
| C=C[C@@]1(C)CC(=O)[C@]2(O)[C@@]3(C)[C@@H](O)CCC(C)(C)[C@@H]3[C@H](O)[C@H](OC(C)=O)[C@@]2(C)O1 | 8.95% |  |
| CC1(COc2ccc(CC3SC(=O)NC3=O)cc2)CCCCC1 (stereo not given) |  | 16.1 µM (active) |
| NCc1ccccc1Sc1ccccc1CO | -0.76% |  |
| COc1cc([C@H]2Oc3cc([C@H]4Oc5cc(O)cc(O)c5C(=O)[C@@H]4O)ccc3O[C@@H]2CO)ccc1O | -10.1% |  |
| OC[C@H]1O[C@@H]2O[C@H]3[C@H](O)[C@@H](O)[C@@H](O[C@H]4[C@H](O)[C@@H](O)[C@@H](O[C@H]5[C@H](O)[C@@H](O)[C@@H](O[C@H]6[C@H](O)[C@@H](O)[C@@H](O[C@H]7[C@H](O)[C@@H](O)[C@@H](O[C@H]8[C@H](O)[C@@H](O)[C@@H](O[C@H]1[C@H](O)[C@H]2O)O[C@@H]8CO)O[C@@H]7CO)O[C@@H]6CO)O[C@@H]5CO)O[C@@H]4CO)O[C@@H]3CO | 0.456% |  |
| FC(F)(F)C(F)(F)C(F)(F)C(F)(F)C(F)(F)C(F)(F)C(F)(F)C(F)(F)Br | -0.0974% |  |
| NS(=O)(=O)Cc1noc2ccccc12 | 4.59% |  |
| Cc1cccc(C)c1NC(=O)CN1CCCC1 | -0.696% |  |
| O=C(O)CCC(=O)Nc1ccc(S(=O)(=O)Nc2nccs2)cc1 | -0.241% [at 24.9 µM] |  |
| CCCCc1cc2ccccc2c(OCCN(C)C)n1 | 11.3% [at 24.9 µM] |  |
| CC(=O)Nc1ccc(OC(=O)c2ccccc2OC(C)=O)cc1 | -10.2% |  |

| Compound | activity change, negative = inhibition | Potency |
| --- | --- | --- |
| COc1ccccc1N1CCN(CCCCNC(=O)c2ccc(-c3ccc(C(C)=O)cc3)cc2)CC1 | 1.6% |  |
| CN1CCC[C@@H]1CCO[C@](C)(c1ccccc1)c1ccc(Cl)cc1 | 11.2% |  |
| CCN(CC)CCNc1ccc(CO)c2sc3ccccc3c(=O)c12 | 4.72% |  |
| O=C(Nc1ccc([N+](=O)[O-])cc1)Nc1ccc([N+](=O)[O-])cc1 | 5.96% |  |
| CCOC(=O)C(C#N)=C(c1ccccc1)c1ccccc1 | -2.05% |  |
| COc1cc(NS(=O)(=O)c2ccc(N)cc2)ncn1 | -1.91% [at 24.9 µM] |  |
| CC(=O)Nc1ncc([N+](=O)[O-])s1 | -5.42% |  |
| CN(CCCN1c2ccccc2CCc2ccccc21)CC(=O)c1ccc(Cl)cc1 | 1.18% |  |
| CCOC(=O)c1c(N)sc2c1CCN(Cc1ccccc1)C2 | -1.65% |  |
| CC(C)CCCC(C)N (stereo not given) | -2.33% |  |
| CCc1nn(CCCN2CCN(c3cccc(Cl)c3)CC2)c(=O)n1CCOc1ccccc1 | 1.68% |  |
| CCCCCCCCNC(C)C(O)c1ccc(SC(C)C)cc1 (stereo not given) | 13.8% |  |
| O=C(O)CCc1nc2ccccc2[nH]1 | 1.71% |  |
| CC(=O)Nc1ccc(CC(=O)O)cc1 | -0.151% |  |
| CCCCCCCCCCCCCC(=O)OC(C)C | 1.83% |  |
| CC(C)Cc1ccc(CC(=O)O)cc1 | -6.59% |  |
| COc1ccc(C(=O)c2ccccc2O)c(O)c1 | -13.8% [at 24.9 µM] |  |
| Cc1cc(CC(=O)O)c(C)n1-c1ccc(Cl)cc1 | 0.822% |  |
| COP(=O)(OC)OC(c1ccc(Cl)cc1)P(=O)(OC)OC (stereo not given) | 0.27% |  |
| C#C[C@]1(O)CC[C@H]2[C@@H]3CCC4=CC(=O)CC[C@@H]4[C@H]3CC[C@@]21CC | -1.34% |  |
